Experimental data published in PubChem BioAssay (NCATS).
Records with an inconclusive call do not appear. Activity calls are given as the source filed them. Unless noted, calls come from the whole dose curve; as a rule, active = well fitted curve in the direction sought with a large enough effect; inconclusive = small, poorly fitted or top-dose-only effect, or another doubt; inactive = no such curve, though single readings can be large; an effect the other way counts as inactive or inconclusive.

What was measured:
[1] = qHTS to identify inhibitors of the type 1 interferon - major histocompatibility complex class I in skeletal muscle: primary screen against the NCATS Mechanism Interrogation Plate v5.0 (MIPE) Libary (AID 1347411); note: nearly all actives have a fitted effect of over 65% in size; note: potency is the fitted concentration of half-maximal effect;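 for activity change, negative = inhibition: plate controls were vehicle for no effect and reference inhibitor for full effect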
Outline: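 Cells were genome-edited human myoblasts carrying a HiBit tag on endogenous HLA-B. They were treated with IFN-beta (4.0 ng/ml) and titrated compounds (top 46 uM) for 24 hrs before lytic HiBiT detection.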

[2] = Primary qHTS for inhibitors of nuclear receptor binding SET domain protein 2 (NSD2) in an isogenic RCH-ACV NSD2 p.E1099K mutant (9B) (AID 1645876); note: nearly all actives have a fitted effect of over 70% in size; note: potency is the fitted concentration of half-maximal effect
[3] = Primary qHTS for inhibitors of nuclear receptor binding SET domain protein 2 (NSD2) in an RCH-ACV wild type WT cells (2C) (AID 1645877); note: nearly all actives have a fitted effect of over 70% in size; note: potency is the fitted concentration of half-maximal effect
[4] = target: Glutathione peroxidase 1 (Homo sapiens) (UniProt P07203); experiment: Primary qHTS Assay for Inhibitors of Recombinant Selenoprotein Glutathione Peroxidase 1 (GPX1) (AID 1845191); note: nearly all actives have a fitted effect of over 65% in size; for activity, negative = inhibition: % is set by controls: 0 for no effect and ±100 for the full control effect
Glutathione peroxidase 1 (Homo sapiens), sequence (P07203 whole entry, looked up): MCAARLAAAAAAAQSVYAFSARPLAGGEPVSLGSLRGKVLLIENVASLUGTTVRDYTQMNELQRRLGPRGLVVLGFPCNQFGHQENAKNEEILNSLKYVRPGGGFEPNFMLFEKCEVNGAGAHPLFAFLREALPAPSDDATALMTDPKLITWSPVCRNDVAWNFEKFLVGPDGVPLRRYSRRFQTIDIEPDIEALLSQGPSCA
Outline: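 10 nM GPX1 + cpd, 30 min RT; start w/ 1 mM GSH, 0.5 mM cumene hydroperoxide, 0.5 mM NADPH, 100 nM GR, 0.01% BSA; buffer 50 mM Tris-HCl pH 7.5, 2 mM EDTA, 150 mM NaCl; Fl 340/450, 0 & 15 min.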

[5] = target: Phospholipid hydroperoxide glutathione peroxidase GPX4 (Homo sapiens) (UniProt P36969); experiment: Primary qHTS Assay for Inhibitors of Recombinant Selenoprotein Glutathione Peroxidase 4 (GPX4) (AID 1845192); conditions: outcome: dose series up to 50 µM unless noted; note: nearly all actives have a fitted effect of over 65% in size; for activity change, negative = inhibition: series mostly up to about 50 µM; % is set by controls: 0 for no effect and ±100 for the full control effect
Phospholipid hydroperoxide glutathione peroxidase GPX4 (Homo sapiens), sequence (P36969 whole entry, looked up): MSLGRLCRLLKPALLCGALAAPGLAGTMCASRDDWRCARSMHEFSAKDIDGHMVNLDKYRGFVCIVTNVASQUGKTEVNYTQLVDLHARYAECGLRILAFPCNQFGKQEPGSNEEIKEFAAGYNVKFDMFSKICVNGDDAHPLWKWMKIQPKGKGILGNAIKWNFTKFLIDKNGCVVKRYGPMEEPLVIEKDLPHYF
Outline: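 NADPH consumption, followed by fluorescence at 340/450 nm between 0 and 15 min, reports GPX4 activity via coupled glutathione reductase (100 nM). Enzyme 200 nM was pre-exposed to compound 30 min; 0.5 mM cumene hydroperoxide and 1 mM GSH served as substrates.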

[6] = qHTS drug screen for cell cycle checkpoint inhibitors in PARPi-resistant BRCA-mutant ovarian cancer cell lines. (AID 1963452; calls by dose curve; note: potency is the fitted concentration of half-maximal effect); conditions: PEO1/OlaR viability, CellTiter-Glo luminescence, 96 h; for Z-AUC: stronger effect = lower value
Outline: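 PEO1, PEO4 and PEO1/OlaR ovarian cancer cells, 600 per well, exposed 96 h at 37C to a dilution series. Viability read by CellTiter-Glo luminescence, normalized to DMSO and empty wells; activity summarized as Z-AUC.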

[7] = measured here: PEO1 parental Z-AUC

| Compound | Potency [1] | Potency [2] | Potency [3] | Potency [4] | Potency [5] | Z-AUC [6] | Z-AUC [6, 7] | Z-AUC ([6]; measured here: PEO4 Z-AUC) | activity change, negative = inhibition [1] | outcome [2] | outcome [3] | outcome [4] | outcome [5] | activity, negative = inhibition [4] | Potency [6] |
| --- | --- | --- | --- | --- | --- | --- | --- | --- | --- | --- | --- | --- | --- | --- | --- |
| CCO[C@@H]1OC(=O)C[C@@H]1NC(=O)[C@@H]1CCCN2C(=O)CC[C@H](NC(=O)c3nccc4ccccc34)C(=O)N12 | inactive | inactive | inactive | inactive | inactive | -0.883 (inactive) | -0.455 | -1.09 |  |  |  |  |  |  |  |
| CCc1cc2c(c(OCC(F)(F)F)c(C(=O)NC3CCN(C(=O)CO)CC3)n2C)c(=O)n1CC(=O)c1ccccc1 | inactive | inactive | inactive | inactive | inactive | -1.12 (inactive) | -0.345 | 0.581 |  |  |  |  |  |  |  |
| COc1cc2c(cc1OC)CN(CCc1ccc(-n3nnc(-c4cc(OC)c(OC)cc4NC(=O)c4cc(=O)c5ccccc5o4)n3)cc1)CC2 |  |  |  |  |  | 2.8 (inactive) | 2.17 | 2.67 | -5.16% [at 0.314 µM] (inactive) | inactive [at 0.588 µM] | inactive [at 0.588 µM] | inactive [at 0.4 µM] | inactive [at 0.409 µM] |  |  |
| C=CCN1C[C@H](C(=O)N(CCCN(C)C)C(=O)NCC)CC2c3cccc4[nH]cc(c34)C[C@H]21 (some centres not stated) | inactive | inactive | inactive | inactive | inactive | -0.809 (inactive) | -0.35 | -0.259 |  |  |  |  |  |  |  |
| CC(C)[C@H]1C(=O)N[C@@H](CCCN=C(N)N)C(=O)NCC(=O)N[C@@H](CC(=O)O)C(=O)N[C@H](Cc2ccccc2)C(=O)N1C | inactive | inactive | inactive | inactive | inactive | -1.37 (inactive) | -1.22 | -0.795 |  |  |  |  |  |  |  |
| Cc1onc(-c2ccc(F)cc2)c1COc1ccc(C(=O)N2CCS(=O)(=O)CC2)cn1 | inactive | inactive | inactive | inactive | inactive | 0.971 (inactive) | 1.31 | 0.844 |  |  |  |  |  |  |  |
| CC[C@@]1(O)C(=O)OCc2c1cc1n(c2=O)Cc2c-1nc1ccccc1c2CCNC(C)C | 0.739 µM (active) | 0.0042 µM (active) | 0.0026 µM (active) |  |  |  | -2.94 | -1.65 |  |  |  |  |  | -16.5% [at 4.49 µM] (inactive) | 0.0174 µM (active) |
| Nc1nc(-c2nn(Cc3ccccc3F)c3ncccc23)ncc1C1CC1 | inactive | 1.18 µM (active) | 1.18 µM (active) | inactive | inactive | 1.67 (inactive) | 0.865 | 1.09 |  |  |  |  |  |  |  |
| O=C1OC2(CCC(C(=O)Nc3ccn(-c4ccccc4F)n3)CC2)c2cnccc21 (configuration not stated) | inactive | inactive | inactive | inactive | inactive | 0.0773 (inactive) | 0.881 | 0.97 |  |  |  |  |  |  |  |
| CCOc1ccc(Cc2cc([C@@H]3O[C@H](CO)[C@@H](O)[C@H](O)[C@H]3O)ccc2Cl)cc1 | inactive | inactive | inactive | inactive | inactive | 1.26 (inactive) | 1.31 | 1.52 |  |  |  |  |  |  |  |
| CCOC(=O)N[C@@H]1CC[C@@H]2[C@@H](C1)C[C@H]1C(=O)O[C@H](C)[C@H]1[C@H]2/C=C/c1ccc(-c2cccc(F)c2)cn1 | inactive | 18.6 µM (active) | 13.2 µM (active) | inactive | inactive | 0.314 (inactive) | 1.37 | 1.33 |  |  |  |  |  |  |  |
| C=CC(=O)N1CCC(C2CCNc3c(C(N)=O)c(-c4ccc(Oc5ccccc5)cc4)nn32)CC1 (configuration not stated) | inactive | 14.8 µM (active) | 6.61 µM (active) | inactive | inactive | -0.181 (inactive) | -0.23 | -0.000619 |  |  |  |  |  |  |  |
| COc1ccc(-c2oc3c(CC=C(C)C)c(OC4O[C@H](CO)[C@@H](O)[C@H](O)[C@H]4O)cc(O)c3c(=O)c2OC2O[C@@H](C)[C@H](O)[C@@H](O)[C@H]2O)cc1 (some centres not stated) | inactive | inactive | inactive | inactive | inactive | 0.153 (inactive) | 0.0996 | 0.222 |  |  |  |  |  |  |  |
| Cc1ccc(-c2nc(N)nc3c2nnn3Cc2cccc(CO[C@H]3CCOC3)n2)o1 | inactive | inactive | inactive | inactive |  | -1.33 (inactive) | -0.982 | -1.11 |  |  |  |  |  |  |  |
| COc1cc(OC)c(/C=C/S(=O)(=O)Cc2ccc(OC)c(OP(=O)(O)O)c2)c(OC)c1 | inactive | 0.0372 µM (active) | 0.0332 µM (active) | inactive | inactive |  | -2.04 | -2.09 |  |  |  |  |  |  | 0.049 µM (active) |
| CN1CCN(C(=O)c2ccc(-c3ccc4c(C=O)c(O)ccc4c3)s2)CC1 | 29.4 µM (active) | inactive | inactive | inactive |  | 1.23 (inactive) | 0.551 | 0.471 |  |  |  |  |  |  |  |
| CC(C)(O)CNc1ncc(-c2ccnc(Nc3ccncc3)n2)c(CC2CC2)n1 | 16.5 µM (active) | 4.17 µM (active) | 3.72 µM (active) | inactive | inactive | -0.109 (inactive) | -0.212 | 0.228 |  |  |  |  |  |  |  |
| Cc1nc(NC(=O)N2CCC[C@H]2C(N)=O)sc1-c1csc(C(C)(C)C)n1 | inactive | 5.25 µM (active) | 4.68 µM (active) | inactive | inactive | 0.111 (inactive) | 0.231 | 0.403 |  |  |  |  |  |  |  |
| C=CC(=O)N1CCC[C@H](n2c(=O)n(-c3ccc(Oc4ccccc4)cc3)c3c(N)ncnc32)C1 | inactive | 2.09 µM (active) | 2.09 µM (active) | inactive | inactive | -0.0902 (inactive) | 0.044 | -0.151 |  |  |  |  |  |  |  |
| CN(C)C/C=C/C(=O)Nc1cc2c(Nc3ccc(F)c(Cl)c3)ncnc2cc1O[C@H]1CCOC1 | 16.5 µM (active) | 2.35 µM (active) | 1.86 µM (active) | inactive |  | -1.12 (inactive) | -0.735 | -1.62 |  |  |  |  |  |  |  |
| CSC[C@H]1CN(Cc2c[nH]c3c(N)ncnc23)C[C@@H]1O | inactive | inactive | inactive | inactive | inactive | 1.09 (inactive) | 0.706 | 1.05 |  |  |  |  |  |  |  |
| COc1nc(N)nc2c1ncn2C1OC(CO)C(O)C1O (configuration not stated) | inactive | 5.25 µM (active) | 4.68 µM (active) | inactive | inactive | -0.613 (inactive) | -0.445 | -0.286 |  |  |  |  |  |  |  |
